Experimental data published in publication PMC7826789 (International Journal of Molecular Sciences, 2021).

Key:
Conditions in all cases: Compound Concentration (nM):1000
[1] = tested on: PLK3
[2] = tested on: PLK4
[3] = tested on: PRKCD
[4] = tested on: PRKCE
[5] = tested on: PRKCH
[6] = tested on: PRKCI
[7] = tested on: PRKCQ
[8] = tested on: PRKD1
[9] = tested on: PRKD2
[10] = tested on: PRKD3
[11] = tested on: PRKG1
[12] = tested on: PRKG2
[13] = tested on: T1, PRKR
T1 construct: gene EIF2AK2

[14] = tested on: PRKX
[15] = tested on: T2, PRP4
T2 construct: gene PRPF4B

[16] = tested on: T3, PYK2
T3 construct: gene PTK2B

[17] = tested on: T4, QSK
T4 construct: gene KIAA0999

[18] = tested on: RAF1
[19] = tested on: RET(M918T)
[20] = tested on: RET(V804L)
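Note: KINOMEscan scanMAX binding as percent activity remaining versus control; lower means stronger binding.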

SMILES	Percent Control [1] [%]	Percent Control [2] [%]	Percent Control [3] [%]	Percent Control [4] [%]	Percent Control [5] [%]	Percent Control [6] [%]	Percent Control [7] [%]	Percent Control [8] [%]	Percent Control [9] [%]	Percent Control [10] [%]	Percent Control [11] [%]	Percent Control [12] [%]	Percent Control [13] [%]	Percent Control [14] [%]	Percent Control [15] [%]	Percent Control [16] [%]	Percent Control [17] [%]	Percent Control [18] [%]	Percent Control [19] [%]	Percent Control [20] [%]
COc1cccc(-c2c[nH]c3c(N/N=C/c4ccncc4)ncnc23)c1 [GW814408X]	100	96	100	100	100	30	100	100	100	91	100	97	94	100	100	100	28	74	79	95
NS(=O)(=O)c1ccc(N/N=C2\C(=O)Nc3ccc(C(=O)NCc4ccncc4)cc32)cc1 [GW300657X]	83	39	100	97	96	80	100	100	94	85	100	94	65	94	81	58	100	100	80	74
Cl.O=C(O[C@H]1CN[C@H](C#Cc2cc3ncnc(Nc4ccc5c(cnn5Cc5ccccc5)c4)c3s2)C1)N1CCOCC1 [GSK200398A]	91	69	100	88	100	100	64	100	93	100	95	100	65	77	100	99	100	88	100	100
CN1CCN(C(=O)c2ccc(NC(=O)Nc3ccc(N(C)c4ccnc(Nc5ccc(CS(C)(=O)=O)cc5)n4)cc3)cc2)CC1.Cl [GW830263A]	100	2.7	100	99	100	74	51	100	100	100	100	100	100	100	88	20	86	90	0.2	5.5
COc1ccccc1-c1cc(/C=C2\C(=O)Nc3ncc(Br)cc32)cc(Br)c1O [GW442130X]	89	80	100	100	86	100	100	83	100	100	100	100	90	100	96	100	100	100	100	91
COc1ccc2cc(-c3c(-c4ccncc4)nc(-c4ccc(S(C)(=O)=O)cc4C)n3C)ccc2c1 [SB-633825]	67	85	91	90	100	68	59	84	100	29	100	83	100	95	68	57	79	74	72	94
CN(C)c1cc2c(Nc3ccc4c(cnn4Cc4ccccc4)c3)ncnc2cn1 [GW282974X]	100	66	100	100	97	88	100	100	95	89	100	93	76	80	100	83	95	100	82	93
COc1cc2ncn(-c3cc(O[C@H](C)c4ccccc4Cl)c(C(N)=O)s3)c2cc1OC [GSK237701A]	2	30	100	91	100	78	100	100	100	49	100	92	82	97	61	62	97	73	51	56
O=C1Nc2ccc(C(=O)c3ccco3)cc2C1=Cc1cc(Cl)c(O)c(Cl)c1 [GW406108X]	37	63	100	100	100	100	100	100	100	100	100	100	62	100	71	100	100	13	56	29
CCn1c(-c2nonc2N)nc2c(C#CC(C)(C)O)nc(OCCNC)cc21.Cl [GSK949675]	100	90	40	0	15	61	3.3	95	100	88	34	0.5	94	7.9	90	100	99	100	73	88
O=C(Nc1n[nH]c2nc(-c3ccc(O)cc3)c(Br)cc12)C1CC1 [SB-725317]	88	82	45	46	78	90	58	100	100	99	100	97	59	100	100	100	100	46	100	100
Cl.O=C(Nc1ccc(Oc2ccc3[nH]c(NC(=O)c4ccccc4)nc3c2)cc1)Nc1cc(C(F)(F)F)ccc1F [GW709042A]	92	77	87	100	100	90	100	100	100	83	91	88	85	100	100	100	100	27	2.5	3.6
Nc1ncnc2occ(-c3ccc(NC(=O)Nc4cc(C(F)(F)F)ccc4F)cc3)c12 [GW770249X]	16	80	76	94	100	100	100	100	100	85	71	100	72	100	100	90	100	38	0.8	0.6
C[C@@H](Oc1cc(-n2cnc3ccc(OC4CCN(C)CC4)cc32)sc1C(N)=O)c1ccccc1Cl [GSK579289A]	19	78	66	100	100	43	58	100	84	70	100	65	80	74	100	86	85	100	99	100
COc1cc(C=NNc2ncnc3c2cnn3-c2ccccc2)ccc1O [GW513184X]	71	77	100	88	100	100	86	100	100	100	100	100	76	100	100	100	100	100	18	90
C/C(Nc1ccc(S(N)(=O)=O)cc1)=C1/C(=O)Nc2ccccc21 [GW335962X]	83	74	95	96	100	100	81	100	100	86	90	94	63	87	100	99	97	83	92	98
COc1ccc2c(-c3ccnc(Nc4cccc(OC(F)(F)F)c4)n3)cnn2n1 [GW810372X]	83	100	99	100	94	100	100	100	100	100	82	97	75	100	100	96	95	100	100	100
CC1=C(C(=O)Nc2ccc3[nH]ncc3c2)C(c2ccc3ccccc3c2)CC(=O)N1 (stereo not shown) [GSK270822A]	82	88	100	100	100	80	82	100	100	22	48	29	89	22	62	77	91	87	34	46
CCc1ccc(Oc2nccc(-c3c(-c4ccc(F)cc4)ncn3C3CCNCC3)n2)cc1 [SB-242719]	83	79	100	95	100	95	84	95	85	70	100	92	100	86	100	97	85	100	93	88
CC(C)COC(=O)c1ccc2c(c1)/C(=C/Nc1ccc(S(N)(=O)=O)cc1)C(=O)N2 [GW416981X]	83	64	100	100	100	100	100	100	100	61	100	54	65	100	96	100	95	100	83	43
